Each structure is given as a SMILES string. In all, about 330,000 compounds went through this assay and about 4,100 (1.2%) were called active. Another 2% or so got no clear call; they are omitted. The calls were made as follows: active = max response of -50% or lower; inconclusive = between -30% and -50%; inactive = -30% or higher. What follows is part of a selection rich in actives, with near analogues and random picks from the rest.
% is scaled to controls: 0 for no effect and ±100 for the full control effect.

Chain of Phosphatidylinositol 5-phosphate 4-kinase type-2 alpha (Homo sapiens) (P48426 whole entry, looked up): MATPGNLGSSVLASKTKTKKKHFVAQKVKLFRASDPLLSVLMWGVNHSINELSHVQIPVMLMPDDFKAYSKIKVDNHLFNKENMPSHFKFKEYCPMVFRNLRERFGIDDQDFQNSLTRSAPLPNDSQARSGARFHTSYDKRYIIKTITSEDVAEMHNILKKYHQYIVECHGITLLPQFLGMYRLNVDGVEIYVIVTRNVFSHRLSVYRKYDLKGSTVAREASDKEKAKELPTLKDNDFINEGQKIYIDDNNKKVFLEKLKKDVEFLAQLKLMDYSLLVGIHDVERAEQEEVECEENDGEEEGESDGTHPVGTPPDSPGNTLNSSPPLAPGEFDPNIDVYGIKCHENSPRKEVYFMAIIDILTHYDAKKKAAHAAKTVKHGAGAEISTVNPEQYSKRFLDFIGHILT

The target of the experiment is Phosphatidylinositol 5-phosphate 4-kinase type-2 alpha (Homo sapiens) (UniProt P48426). The experiment can be described thus: qHTS for Inhibitors of phosphatidylinositol 5-phosphate 4-kinase (PI5P4K). Also: value at the top dose of about 77 µM. The settings on record: PI5P4Kalpha enzyme, ADP-Glo luminescence, 60 min; active compounds read low. The method, boiled down:
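Controls without substrate or without enzyme flank wells where PI5P4Kalpha converts substrate using 5 microM ATP (final). Incubation lasts 60 minutes at room temperature; ADP formed is read by ADP-Glo luminescence.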
Take `COc1ccc(NC(=O)CCC(=O)Nc2nnc(C3CCCCC3)s2)cc1`: the max response was 0.477% (inactive).

Consider `O=C(/C=C/[C@H]1O[C@@H](n2ccc(=O)[nH]c2=O)[C@H](O)[C@@H]1O)NCc1ccccn1`, for which the max response is 2% (inactive). For `CCn1c(SC)nc(O)c(C(c2ccc(OC)c(O)c2)c2c(O)nc(SC)n(CC)c2=O)c1=O` the value was -12.5% (inactive).

For `O=C(NCc1cccnc1)c1cc(C2CCCCN2C(=O)CCc2ccccc2)on1` (stereo unspecified), the max response is -8.66% (inactive).

On to `Cc1ccc(N2NC(=O)/C(=C/C=C/c3ccco3)C2=O)cc1C`, for which the max response is -13.7% (inactive). For `COc1ccc(OC)c(CN2C(=O)CCC2(C)c2nnnn2Cc2ccccc2)c1` (stereo unspecified) the value was 2.57% (inactive); for `CC(=O)c1c(C)[nH]c(C(=O)OCC(=O)Nc2sc3c(c2C#N)CCCC3)c1C`, -6.62% (inactive). On to `COc1ccc(CNc2nc3c(c(=O)[nH]c(=O)n3C)n2Cc2ccccc2)cc1`, for which the max response was 6.3% (inactive). For `CCOc1cccc(/C=N/N2C(=O)CSC2=S)c1O` the value was -51.6% (active).

As to `CCOCCC(=O)Nc1ccc2c(c1)c(=O)n(C)n2-c1ccc2ccccc2c1`, the max response is 0.749% (inactive). With `COc1cc(=O)[nH]c(=O)n1C(=O)Cc1ccccc1`, the max response was -54.9% (active). For `CCc1c(N=O)c(-c2ccccc2)n(O)[n+]1[O-]` the value was -5.54% (inactive); for `CC1=C(C(=O)OCc2ccccc2)C(c2ccc(C(F)(F)F)cc2)NC(=O)N1CCCCCC(=O)O` (stereo unspecified), -6.37% (inactive). For `C=CCSc1nc2c(c(=O)[nH]c(=O)n2C)n1Cc1ccccc1`, the max response is 7.13% (inactive). For `Cc1ccccc1C1=NC(C(F)(F)F)(C(F)(F)F)c2c(n(-c3ccc(F)cc3)c(=O)[nH]c2=O)N1` the value was -8.19% (inactive). The result for `CCCCCNC(=O)C(c1ccc(OC)cc1)n1c(=O)c(-c2ccccc2)nc2ccccc21` (stereo unspecified) reads 8.24% (inactive); that for `COc1ccccc1CNC(=O)c1cc(-c2cc(Cl)ccc2C)n[nH]1`, -0.482% (inactive); that for `COc1ccc(CCNC(=O)CN(c2ccccc2)S(=O)(=O)c2ccccc2)cc1`, -3.29% (inactive).

As to `CCOC(=O)C=Cc1ccc(C(=O)OCC)[nH]1`, the max response was 2.97% (inactive). The result for `CC1(C(=O)NS(=O)(=O)Cc2cccc(Cl)c2)CCN1C(=O)Cc1ccccc1` (stereo unspecified) reads 1.29% (inactive). Consider `S=c1[nH]nc(-c2cc(-c3ccsc3)n[nH]2)n1-c1ccccc1`, for which the max response is -10.2% (inactive).

In the case of `CC(C)CCNC(=O)c1[nH]c(C(F)(F)F)nc1-c1ccccc1`, the max response was -8.89% (inactive).

As for `O=c1[nH]n(-c2ccc([N+](=O)[O-])cc2)c(=O)c2ccccc12`, the max response was -53.6% (active). For `COc1cccc2sc(NNC(=O)c3nc4ccccc4s3)nc12`, the max response is -61.5% (active).

For `COc1ccc(N2C(=O)CC(Nc3ccc(F)cc3)C2=O)c([N+](=O)[O-])c1` (stereo unspecified), the max response is -6.93% (inactive). Regarding `COc1cccc(NC(=O)CN(C)C(=O)c2cc(Cl)nc3ccccc23)c1`, the max response was 0.592% (inactive). For `C[C@H]1NS(=O)(=O)c2cc(Cl)ccc2O[C@@H]1c1ccccc1` the value was 4.12% (inactive); for `COc1ccccc1CNc1nc(Nc2ccccc2Cl)c2sccc2n1`, -3.83% (inactive); for `CC(C)[C@H](NC(=O)c1ccccc1F)C(=O)Nc1cccc(S(=O)(=O)N2CCOCC2)c1`, 0.136% (inactive). For `O=C(c1cc2c(s1)CCC2)N1CCN(c2ccccc2)CC1` the value was -53% (active); for `COc1cccc(C(=O)Nc2nc3ccc(S(C)(=O)=O)cc3s2)c1`, -58.6% (active); for `O=C1[C@H]2[C@@H](c3ccc(C(F)(F)F)cc3)N[C@]3(CCCN(Cc4ccc(Cl)cc4)C3=O)[C@H]2C(=O)N1Cc1ccccc1`, 6.21% (inactive). For `O=C(Nc1cccc2ccccc12)c1[nH]c(-c2ccccc2)c2c1C(=O)N(C1CC1)C2=O` the value was -0.344% (inactive); for `CCCCc1c(-c2ccc(Br)cc2)ncn1CCc1ccccc1OC`, 11.5% (inactive).

For the compound `CN1OC[C@@H]2CN(S(=O)(=O)c3cccc(C(F)(F)F)c3)[C@H](c3ccc(-c4cc5ccccc5o4)cc3)C[C@@H]21`, the max response is 4.81% (inactive). The result for `COCCNC(=O)C1CCCN(Cc2ccccc2Cl)CC1` (stereo unspecified) reads 0.686% (inactive); that for `O=S1(=O)CC(N2CCN(Cc3ccccc3F)CC2)CN1Cc1cn(Cc2cccc(C(F)(F)F)c2)nn1` (stereo unspecified), 4.9% (inactive); that for `Cn1c(=O)[nH]c(=O)c2c1[nH]c(=S)n2Cc1ccccc1`, -85.5% (active). The result for `CCn1c(COc2c(C)cccc2C)nnc1SCc1nc2ccccc2c(=O)[nH]1` reads -1.01% (inactive); that for `Cc1ccc(/C=N/NC(=S)NC2CCCCC2)o1`, -0.109% (inactive). With `CCCCC[C@H](C)N1C[C@@H](COCc2ccccc2)Oc2cc(N3CCC[C@@H]3CO)ccc2S1(=O)=O`, the max response is 11.7% (inactive). For `Cc1cc(Br)cn2c(Cc3ccccc3C(F)(F)F)c(C3CCCCC3)nc12` the value was 10.4% (inactive); for `Cc1ccc(S(=O)(=O)Oc2ccc(/C=N/NC(=O)c3ccncc3)cc2)cc1`, 3.82% (inactive). For the compound `CC(C)(C)CC(=O)Nc1nc(C(N)Cc2ccc(C(F)(F)F)cc2)cs1` (stereo unspecified), the max response was 0.168% (inactive).

Turning to `CC1(C(=O)Nc2cccc3c2CCCC3)CCN1C(=O)C1(c2ccccc2)CC1` (stereo unspecified), the max response was 20.1% (inactive).

On to `CC(=O)Nc1cccc(-c2cc(NC(C)=O)c3ncc(-c4ccccc4)n3c2)c1`, for which the max response was -5.78% (inactive). For `O=c1[nH]c(=O)n(Cc2ccco2)c2c1C(C(F)(F)F)(C(F)(F)F)N=C(c1ccco1)N2` the value was -76.9% (active).

Turning to `Nc1ncnc2c1ncn2[C@@H]1O[C@H](C(=O)NS(=O)(=O)c2c(Cl)nc3sccn23)[C@@H](O)[C@H]1O`, the max response was -5.36% (inactive).

Take `CCN1CCCC1CNC(=O)c1ccc2c(c1)NC(=O)/C(=C\c1ccccc1F)S2` (stereo unspecified): the max response is -0.909% (inactive). The result for `COC(=O)c1sc2[nH]c(=S)n(N)c(=O)c2c1C` reads -60.5% (active); that for `COc1ccc(-c2cc3c(c4c2ccn4C)C2CCC3C2)cn1` (stereo unspecified), 19.1% (inactive); that for `CCCOc1ccc(F)cc1-c1cc(C(=O)NCc2ccc(F)cc2)[nH]n1`, 3.63% (inactive). The result for `O=C(Nc1ncc([N+](=O)[O-])s1)C1COc2ccccc2O1` (stereo unspecified) reads -21.4% (inactive). For `Nc1ccc2nc3c(=O)[nH]c(=S)[nH]c3nc2c1` the value was -105% (active); for `CC(C)N(Cc1nnc(-c2ccccc2Br)o1)C(=O)c1cc(Cl)nc2ccccc12`, 9.3% (inactive). Take `CC1=C(C(=O)OC(C)(C)C)C(c2ccc(Br)cc2)NC(=O)N1CCCC(=O)O` (stereo unspecified): the max response was -68.2% (active). For `OC[C@@H]1CN(Cc2ccc3c(c2)OCO3)C[C@H](n2cnc3c(NCc4ccco4)ncnc32)O1` the value was -4.15% (inactive); for `COc1cncc(-c2cnc3sc(NCCc4ccccn4)nn23)c1`, -5.87% (inactive). For `Cc1ccc(CSc2nc(-c3ccccc3)c(C#N)c(=O)[nH]2)cc1` the value was -3.14% (inactive).

For `COc1c(C)cc(C(O)c2ncc(-c3cccc(C(F)(F)F)c3)[nH]2)cc1C` (stereo unspecified), the max response was -7.49% (inactive). The result for `CCCCC[C@@H]1C=C(C(=O)OCC)[C@H](c2ccccc2)N1S(=O)(=O)c1ccc(C)cc1` reads 8.7% (inactive). As to `CC(C)c1ccc(CC(=O)N2CCC2(C)C(=O)NS(=O)(=O)c2ccc(C(C)(C)C)cc2)cc1` (stereo unspecified), the max response is 3.85% (inactive). For `O=C(COC(=O)Cc1ccc(Cl)cc1Cl)NCc1ccco1` the value was 0.392% (inactive).

As for `O=C(CNC(=O)C1COc2ccccc2O1)N/N=C/c1cc(Br)c(O)c(Br)c1` (stereo unspecified), the max response is -78.5% (active). Take `C=CCn1cnc2scc(-c3ccccc3)c2c1=O`: the max response was -1.04% (inactive). For `O=C(N/N=C/c1cc(Cl)cc([N+](=O)[O-])c1O)C(O)(c1ccccc1)c1ccccc1` the value was 3.34% (inactive); for `CCOC(=O)c1ccc(Nc2cc3ccccc3c(=O)[nH]2)cc1`, 3.2% (inactive).

For `CC(C)Cn1c(SCC(=O)Nc2ccc(Cl)cc2F)nc(O)cc1=O`, the max response was 3.57% (inactive). The result for `O=C(COC(=O)c1cccs1)NCc1cccs1` reads -2.68% (inactive); that for `CCS(=O)(=O)c1cc([N+](=O)[O-])c(Sc2ccccc2N)s1`, -65.8% (active); that for `Fc1ccc(/C=N/n2c(COc3ccccc3)n[nH]c2=S)cc1`, 5.11% (inactive). `O=C1CCCC(O)=C1N=Nc1ccc(S(=O)(=O)N2CCOCC2)cc1`: the max response was -20.1% (inactive). For `Cc1ccc(CSCC(=O)N(C)CC(=O)Nc2cccc(F)c2)cc1` the value was 4.92% (inactive). For `COc1ccc(-c2cc(C(=O)Nc3ccccc3O)c3ccccc3n2)cc1` the value was -106% (active). For `COCCCN1C(=O)c2ccc(C(=O)Nc3ccc(OC)cc3OC)cc2C1=O` the value was 2.76% (inactive).

Take `C[C@@H]1CN([C@@H](C)CO)C(=O)CCCn2nncc2CO[C@@H]1CN(C)S(=O)(=O)c1ccc(-c2ccccc2)cc1`: the max response is -0.942% (inactive). `CC(=O)N1CC[n+]2c(-c3ccc([N+](=O)[O-])cc3)csc21`: the max response was -61% (active). The result for `O=C1/C(=C/c2ccc(F)cc2)SC(=S)N1CCCC(=O)N1CCCCC1CCO` (stereo unspecified) reads 0.801% (inactive); that for `O=C1C=C(NS(=O)(=O)c2ccccc2)C(=O)c2ccccc21`, 1.96% (inactive).

For `O=C(NC(Cc1ccccc1)C(=O)N1CCCC(C(F)(F)F)C1)c1ccccc1` (stereo unspecified), the max response is 11.8% (inactive). For `O=C(Nc1ccc(F)cc1)C(CCc1ccccc1)N1CCN(CC(=O)N2CCCC2)CC1` (stereo unspecified) the value was -9.87% (inactive); for `CC(=O)N(CC1CCCO1)C1(C(=O)NC2CCCC2)CCCCC1` (stereo unspecified), 8.44% (inactive). For `COCCCNC(=O)c1ccc(-c2c(C)noc2C)c2ccoc12` the value was -2.64% (inactive); for `CCOc1ccc(NC(=O)c2ccc(NC(=O)COC(=O)c3ccc(NC(=O)CC#N)cc3)cc2)cc1`, -67.8% (active); for `O=C(CNC(=O)Cc1ccccc1)N=Nc1c(O)[nH]c2ccc(Br)cc12`, -6.57% (inactive). The result for `O=C1NC(O)CCN1C1CC(O)C(CO)O1` (stereo unspecified) reads -0.0784% (inactive).

The values above are taken from PubChem BioAssay AID652105 (National Center for Advancing Translational Sciences (NCATS), 2013).
